A selection: hits, their analogues and other compounds. The true share with any hit is near 6.3%.
A340 absorber = compound light absorbance at 340 nm, profiling panel, artefact control, biochemical, MLSMR library, data from PS, PMK, MK assays; compound absorbance at 340 nm, fold over control; fold change at 10 µM; 65,000 tested, under 10 active;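 active = at 10 µM dose, initial 340 nm absorbance at least 2 fold that of control wells; inactive = change under 2 fold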;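 note: initial absorbance extrapolated from kinetic A340 decline of NADH oxidation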
Spn DPM-DC inh = S. pneumoniae DPM-DC inhibitors, primary screen, biochemical, PK/LDH-coupled NADH fluorescence; 65,000 tested, 0.49% active; diphosphomevalonate decarboxylase (Streptococcus pneumoniae D39); purified DPM-DC; calls only at 10 µM; AID 556, 2006;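 active = the 320 compounds with the highest percent inhibition in the single-dose primary screen, excluding strongly autofluorescent ones, cut at about 32% in these data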;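 note: kinetic rate of NADH fluorescence loss reporting ADP formed by the decarboxylase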
Fluor 339 460 = intrinsic fluorescence of library compounds, ex339/em460 – biochemical, MLSMR library, data from DPM-DC assay, artefact control, profiling panel. compound autofluorescence, ex339/em460 nm, NADH buffer; hits give high values; 1 = no-compound wells, NADH background. fluorescence fold increase at 10 µM. 65,000 tested, 5.5% active. AID 709, 2007;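 active = at 10 µM, mean starting fluorescence two-fold or more over control wells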;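 note: signal is the first read of a kinetic run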
Spn MK inh = S. pneumoniae MK inhibitors, primary screen, biochemical, PK/LDH-coupled NADH absorbance; 65,000 tested, 0.48% active; mevalonate kinase [Streptococcus pneumoniae D39]; purified MK, PK/LDH-coupled NADH absorbance 340 nm; AID 555, 2006; inhibition, % at 10 µM;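 active = ranked among the strongest by inhibition in the single 10 µM screen, a fixed top-ranked set picked for dose follow-up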
PMK inhibit = S. pneumoniae PMK inhibitors, primary screen, biochemical, mevalonate pathway, pilot trial included; purified PMK, PK/LDH-coupled NADH absorbance 340 nm; inhibition, % at 10 µM; 65,000 tested, 0.49% active; AID 539, 2006;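 active = top-ranked compounds by inhibition in the single 10 µM screen, taking a fixed number of the strongest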;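 note: 0% = full reaction with DMSO carrier and 100% = background rate without enzyme reaction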
NADH enzymes = inhibitors of PK/LDH coupling enzymes, profiling panel, artefact control, biochemical, MLSMR library | coupled PK/LDH NADH assays, four targets | IC50, µM (doses to about 10 µM), without a hit: at the top dose inhibition | 65,000 tested, 0.02% active | AID 774, 2007;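 active = single-dose screening hits from any of four coupled enzyme assays that gave an IC50 when retested across doses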;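 note: the DPM-DC format reads NADH fluorescence rather than 340 nm absorbance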
* = called active by the depositor.

What do the screens show for `Cc1nnc(SCc2ccccc2)n1N`?
A340 absorber: 0.96; Spn DPM-DC inh: inactive; Fluor 339 460: 1; Spn MK inh: 4.0; PMK inhibit: 26.0*; NADH enzymes: 4.0%

How did CCCC(=O)N1CCN(c2ccc(NC(=O)c3cc4ccccc4o3)cc2)CC1 do in these assays?
A340 absorber: 1.1; Spn DPM-DC inh: inactive; Fluor 339 460: 1.04; Spn MK inh: 13.0; PMK inhibit: 15.0; NADH enzymes: 11.0%

How did Cc1onc(-c2ccccc2)c1C(=O)Nc1ccc2c(C)cc(=O)oc2c1 do in these assays?
A340 absorber: 1.13; Fluor 339 460: 2.22*; Spn MK inh: 6.0; PMK inhibit: 0.0; NADH enzymes: 3.0%

Results for CSc1nc(N(CCO)CCO)c2sc3nc(-c4ccco4)c4c(c3c2n1)CCC4 ?
A340 absorber: 1.12; Fluor 339 460: 2.27*; Spn MK inh: 12.0; PMK inhibit: 0.0; NADH enzymes: 6.0%

Results for COc1ccccc1OCC(=O)Nc1cccc(-c2nc3ccccc3o2)c1 ?
A340 absorber: 0.99; Spn DPM-DC inh: inactive; Fluor 339 460: 1.03; Spn MK inh: 6.0; PMK inhibit: 3.0; NADH enzymes: 12.0%

Results for O=C(c1coc(=O)c2ccccc12)N1CCN(Cc2ccccc2)CC1 ?
A340 absorber: 1.01; Spn DPM-DC inh: inactive; Fluor 339 460: 1.13; PMK inhibit: 1.0; NADH enzymes: 1.0%

Results for Cc1cccc(C(=O)Nc2cc(=O)n(C)c(=O)n2C)c1 ?
A340 absorber: 1.02; Spn DPM-DC inh: active; Fluor 339 460: 0.55; Spn MK inh: 2.0; PMK inhibit: 10.0; NADH enzymes: 17.0%

What do the screens show for `CCn1nc(NC(=O)c2ccco2)c2cc3ccccc3nc21`?
A340 absorber: 1.01; Spn DPM-DC inh: inactive; Fluor 339 460: 1.37; Spn MK inh: 0.0; PMK inhibit: 2.0; NADH enzymes: 1.0%

What do the screens show for `O=C(CN1CCN(C2CCCCC2)CC1)c1ccc2cc[nH]c2c1`?
A340 absorber: 1.15; Fluor 339 460: 2.1*; Spn MK inh: 0.0; PMK inhibit: 1.0; NADH enzymes: 1.0%

What do the screens show for `Cn1c(=O)c2c(SCC(=O)NCc3ccco3)nc(CC(C)(C)C)nc2n(C)c1=O`?
A340 absorber: 1.03; Spn DPM-DC inh: inactive; Fluor 339 460: 1.09; Spn MK inh: 4.0; PMK inhibit: 0.0; NADH enzymes: 1.0%

What do the screens show for `CC(NC(=O)c1nn(C)c(=O)c2ccccc12)c1ccc(F)cc1` (configuration not stated)?
A340 absorber: 0.99; Spn DPM-DC inh: inactive; Fluor 339 460: 1.11; Spn MK inh: 5.0; PMK inhibit: 9.0; NADH enzymes: 5.0%

What do the screens show for `COc1ccc2c(c1)-c1ccccc1S(=O)(=O)N2C(C)=O`?
A340 absorber: 1.03; Spn DPM-DC inh: active; Fluor 339 460: 3.65*; Spn MK inh: 0.0; PMK inhibit: 7.0; NADH enzymes: 15.0%

How did Cc1cc(C(=O)Nc2sc(C)c(-c3ccc(F)cc3)c2C(N)=O)no1 do in these assays?
A340 absorber: 1.01; Spn DPM-DC inh: inactive; Fluor 339 460: 2.3*; Spn MK inh: 2.0; PMK inhibit: 8.0; NADH enzymes: 6.0%

Results for COCCNC(=O)C1CC(=O)N(CCc2ccccc2)C1 (configuration not stated) ?
A340 absorber: 0.99; Spn DPM-DC inh: inactive; Fluor 339 460: 1.13; Spn MK inh: 7.0; PMK inhibit: 14.0; NADH enzymes: 7.0%

How did CN1CCN(CCCNC(=O)c2cn(C3CCCCC3)c(=O)c3c2c2ccccc2n3C)CC1 do in these assays?
A340 absorber: 1.07; Fluor 339 460: 2.08*; Spn MK inh: 3.0; PMK inhibit: 20.0; NADH enzymes: 12.0%

Results for COc1cc2[nH]c3c(N4CCN(c5ccccn5)CC4)ncnc3c2cc1OC ?
A340 absorber: 1.1; Fluor 339 460: 3.66*; Spn MK inh: 8.0; PMK inhibit: 20.0; NADH enzymes: 14.0%

What do the screens show for `COc1cc(NC(=O)c2ccco2)c(OC)cc1NC(=O)c1cc(OC)c(OC)c(OC)c1`?
A340 absorber: 1.07; Spn DPM-DC inh: inactive; Fluor 339 460: 1.09; Spn MK inh: 5.0; PMK inhibit: 3.0; NADH enzymes: 5.0%

How did CC1CC(C)CN(CCCNC(=O)C2CCC(=O)N2C2CCCC2)C1 (configuration not stated) do in these assays?
A340 absorber: 1.01; Spn DPM-DC inh: inactive; Fluor 339 460: 1.05; Spn MK inh: 5.0; PMK inhibit: 13.0; NADH enzymes: 6.0%

Results for Cc1noc(C)c1COC(=O)CCCc1nc2ccccc2s1 ?
A340 absorber: 1.01; Spn DPM-DC inh: inactive; Fluor 339 460: 1.1; Spn MK inh: 2.0; PMK inhibit: 9.0; NADH enzymes: 5.0%

What do the screens show for `CCOc1ccc(Nc2nc(Cc3nnc(SCC(N)=O)o3)cs2)cc1`?
A340 absorber: 1; Spn DPM-DC inh: inactive; Fluor 339 460: 1.03; Spn MK inh: 2.0; PMK inhibit: 28.0*; NADH enzymes: 5.0%

Results for c1ccc2oc(-c3nn4c(Cn5cnc6ccccc65)nnc4s3)cc2c1 ?
A340 absorber: 1.14; Spn DPM-DC inh: inactive; Fluor 339 460: 2.2*; Spn MK inh: 8.0; PMK inhibit: 11.0; NADH enzymes: 9.0%

What do the screens show for `COc1ccc(-c2cc(C(=O)OCC(=O)N(C)C)c3ccccc3n2)cc1`?
A340 absorber: 1.07; Spn DPM-DC inh: active; Fluor 339 460: 2.54*; Spn MK inh: 7.0; PMK inhibit: 12.0; NADH enzymes: 19.0%

What do the screens show for `COC(=O)c1oc2ccc(Br)cc2c1NC(=O)c1ccccc1`?
A340 absorber: 1.11; Spn DPM-DC inh: inactive; Fluor 339 460: 3.17*; Spn MK inh: 5.0; PMK inhibit: 10.0; NADH enzymes: 12.0%

What do the screens show for `CCC(=O)c1cc(F)c(N2CCN(C(=O)Cc3ccccc3)CC2)cc1C`?
A340 absorber: 1.06; Spn DPM-DC inh: inactive; Fluor 339 460: 1.15; Spn MK inh: 3.0; PMK inhibit: 6.0; NADH enzymes: 3.0%

How did CC(C)(C)Nc1nc(OCC(F)(F)F)nc(OCC(F)(F)F)n1 do in these assays?
A340 absorber: 0.99; Spn DPM-DC inh: inactive; Fluor 339 460: 0.99; Spn MK inh: 1.0; PMK inhibit: 16.0; NADH enzymes: 3.0%

How did O=C(Nc1cccc(Cl)c1)Nc1ccc2c(c1)OCO2 do in these assays?
A340 absorber: 1.06; Spn DPM-DC inh: inactive; Fluor 339 460: 1.12; Spn MK inh: 1.0; PMK inhibit: 8.0; NADH enzymes: 3.0%

Results for Cc1cc(C)n(CCCNC(=O)c2ccc(S(=O)(=O)NCc3ccco3)cc2)n1 ?
A340 absorber: 0.96; Spn DPM-DC inh: inactive; Fluor 339 460: 1; Spn MK inh: 6.0; PMK inhibit: 12.0; NADH enzymes: 3.0%

Screens as filed in PubChem BioAssay.
